Screens: PubChem, several laboratories
CR mimetic SO = caloric restriction mimetics inhibiting age-related superoxide in yeast; superoxide response (% of plate mean), % at 10 µM; S. cerevisiae aged cells, superoxide DHE fluorescence; stronger effect = lower value; actives 0.18% (n = 330,000); AID 2690;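 active = superoxide response under a set limit, about three screen SD below normal, cut at about 65% in these data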;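 also: yeast aged for seven days with compound at 30 °C before DHE staining; 100% = average MFI of all compound-treated wells on the plate with controls excluded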
dFosB activator = enhances mouse delta FosB homodimer DNA binding. P13346. purified delta FosB, TAMRA-CDK5 oligo fluorescence polarization; percent of positive-control signal above neutral wells. activation, % at 25 µM. actives 0.99% (n = 340,000);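 active = mean activation above about 17%, with every replicate also reaching it, limit read from the data, passing the limit was not always enough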
Target sequence (P13346 whole entry, looked up): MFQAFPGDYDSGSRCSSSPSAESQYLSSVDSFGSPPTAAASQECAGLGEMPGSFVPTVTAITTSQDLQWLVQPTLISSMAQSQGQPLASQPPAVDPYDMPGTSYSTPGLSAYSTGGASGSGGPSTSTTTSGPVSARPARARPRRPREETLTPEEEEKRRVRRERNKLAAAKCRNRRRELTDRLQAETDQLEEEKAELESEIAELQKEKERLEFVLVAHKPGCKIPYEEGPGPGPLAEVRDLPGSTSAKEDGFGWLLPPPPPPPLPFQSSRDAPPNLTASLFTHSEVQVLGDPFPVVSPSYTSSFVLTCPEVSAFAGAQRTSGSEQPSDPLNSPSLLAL
UBC13 inh = inhibitors of human UBC13 polyubiquitin chain formation | P61088 | TR-FRET | inhibition, % at 20 µM | actives 0.47% (n = 330,000); in the data active = inhibition above about 45%, passing the limit was not always enough
Target sequence (P61088 whole entry, looked up): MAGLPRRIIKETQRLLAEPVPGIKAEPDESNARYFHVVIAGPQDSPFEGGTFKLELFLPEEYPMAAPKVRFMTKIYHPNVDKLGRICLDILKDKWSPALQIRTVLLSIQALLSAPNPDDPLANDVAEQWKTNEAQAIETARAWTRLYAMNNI
NALP1 yeast inh = inhibitors of NALP1 inflammasome in yeast; actives 0.61% (n = 280,000); S. cerevisiae NALP1/ASC/caspase-1 growth, X-gal OD620, 72 h; AID 2071; inhibition, % at 10 µM; in the data active = inhibition mostly above about 24%, no sharp cut-off; inactive = mostly below about 32%
NR3A LBD binder = NR3A (human) ligand-binding domain modulation | Tm shift relative to glycine control, % at 25 µM | NR3A LBD differential scanning fluorimetry, Tm shift; 0% = protein alone, 100% = glycine-bound protein | actives 2.5% (n = 340,000);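 active = melting temperature shift of at least 10% of the positive control shift, at one fixed dose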
Casp3 counter = counter-screen for UBC13 inhibitors: human caspase-3 inhibition; inhibition, % at 20 µM; actives 4% (n = 1,400); Recombinant caspase-3, Caspase-Glo 3/7 luminescence, 60 min; shares compounds with UBC13 inh;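 active = mean inhibition across replicates above about 26%, limit read from the data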;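 also: plate controls were DMSO with caspase-3 for no effect and DMSO wells lacking enzyme for full effect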
UBC13 conf = confirmation of human UBC13 polyubiquitin inhibitors; shares compounds with UBC13 inh; UBC13 polyubiquitination, TR-FRET, biochemical; inhibition, % at 10 µM; actives 68% (n = 1,400); in the data active = inhibition above about 45%
* marks the source's active call; other numbers are inactive results; u = inconclusive; x = not tested or not shown. Rows were chosen to be rich in hits. Some 4.3% of all compounds tested hit in one or more screens of this group.

SMILES | CR mimetic SO | dFosB activator | UBC13 inh | NALP1 yeast inh | NR3A LBD binder | Casp3 counter | UBC13 conf
COC(=O)c1cnc(Oc2c(Cl)cc(N)cc2Cl)cc1C(F)(F)F | 105 | -10 | 10 | x | -5 | x | x
CC(C)(C)c1ccc(C(O)CCCN2CCC(C(O)(c3ccccc3)c3ccccc3)CC2)cc1 (configuration not stated) | 100 | 7 | 67* | -4 | 1 | -4 | 56*
COCCn1c(=NC(=O)c2ccc(S(=O)(=O)N3CCOCC3)cc2)sc2cc(S(N)(=O)=O)ccc21 | 89 | -12 | 19 | 16 | -8 | x | x
CCC[C@@H](CN1CCC[C@H]1CN1C(N)=NC[C@@H]1Cc1ccccc1)N1C[C@@H]([C@H](C)CC)N(CCc2ccc(Cl)c(Cl)c2)C1=N | 124 | 8 | 74* | x | -3 | 0 | 74*
CCCN1CCN(C(=O)C2CCN(c3ncnc4c3nc3n4CCCCC3)CC2)CC1 | 78 | -14 | 77* | 22 | 8 | -1 | 94*
O=C(CCCn1c(=O)c2ccccc2n(Cc2cccc(F)c2)c1=O)NC1CCN(Cc2ccccc2)CC1 | 87 | x | 100* | 10 | x | 4 | 112*
C=CCN1C(=O)C(CC(=O)O)S/C1=N/N=C/c1ccc(N(CC)CC)cc1 (configuration not stated) | 93 | -13 | -6 | x | -4 | x | x
O=C(NCc1ccccc1Cl)C1CCN(c2cnccn2)CC1 | 85 | 3 | 0 | 18 | 0 | x | x
O=C(Nc1ccc2ccccc2c1)c1ccccc1[N+](=O)[O-] | x | -9 | x | x | -3 | x | x
Cc1ccc(N2C(=O)N(CC(=O)Nc3cc(F)ccc3C)C(=O)C2C)cc1 (configuration not stated) | 120 | -9 | 4 | x | 2 | x | x
CCOC(=O)C1=c2/c(=C/c3ccncc3)c(N)c(C(=O)OC)n2C(=O)C(c2ccncc2)S1 (configuration not stated) | 134 | -3 | -2 | 4 | -2 | x | x
O=C(Nc1ccc(F)c(Cl)c1)C1CCN(c2ncnc3c2nc2n3CCCCC2)CC1 | 92 | -3 | 74* | 4 | -4 | 6 | 75*
COC(=O)C1CCC(=O)N1C(c1ccc(OC)cc1)c1cc(OC)c(OC)c(OC)c1 (configuration not stated) | x | -13 | x | x | -1 | x | x
O=C(Nc1nnc(-c2ccco2)o1)c1ccc([N+](=O)[O-])s1 | 122 | -3 | -1 | 4 | -3 | x | x
CC(C)COCC(CN(Cc1ccccc1)c1ccccc1)N1CCCC1 (configuration not stated) | 91 | 0 | 49* | 24 | 0 | 2 | 40
Cc1ccc2c(c1)c1nc3ccccc3nc1n2C | 77 | -16 | 53* | -12 | 3 | 8 | 16
CC[C@H](C)[C@@H](NC(=O)O[C@@H]1C(=O)c2cc(OC)ccc2O[C@H]1c1ccc(OC)c(Br)c1)C(=O)OC | 96 | 2 | 46* | 22 | 5 | 2 | u
Nc1ccccc1-c1ccccc1N | 87 | -6 | 5 | 12 | 0 | x | x
CCCCc1oc2ccccc2c1C(=O)c1cc(I)c(OCCN(CC)CC)c(I)c1 | 93 | 7 | 68* | 30 | 0 | 0 | 58*
Cc1nc(N)c2c(Cc3cccc4ccccc34)nn(C(C)(C)C)c2n1 | 107 | -5 | 74* | x | -22 | -4 | 43
CCCCc1nc(NCCO)c(C#N)c2c1CCCC2 | 99 | -9 | 7 | 2 | 0 | x | x
Oc1cccc(NC(=S)N=Nc2c(O)[nH]c3ccc(Br)cc23)c1 | 106 | -6 | 86* | 1 | 8 | 3 | u
C=CCn1c(SCc2ccc(Cl)cc2)nc2cc(C(=O)N3CCC(C(N)=O)CC3)ccc2c1=O | 97 | -7 | 57* | 16 | -8 | -1 | 48*
COc1ccc(N2C(=O)C3CCCN3C2c2ccc(C)o2)cc1 (configuration not stated) | 110 | -8 | 3 | 14 | 0 | x | x
COc1cccc(-c2sc3ccccc3c2-c2ccc(OCCN3CCCC3)cc2)c1 | 103 | 6 | 84* | x | -2 | -4 | 68*
SMILES | CR mimetic SO | dFosB activator | UBC13 inh | NALP1 yeast inh | NR3A LBD binder | Casp3 counter | UBC13 conf
CCCCCCCCCCCCCCCC[N+](C)(C)CCN(Cc1ccc(OC)cc1)c1ncccn1 | 91 | -176 | 119* | x | 23* | 0 | 124*
Cn1c(=O)[nH]c2c(c1=O)CCO2 | x | -8 | x | x | 4 | x | x
COc1ccc(CCNC(=O)CN(c2ccccc2OC)S(C)(=O)=O)cc1OC | 107 | -1 | -6 | 14 | -1 | x | x
O=C(CSc1nc2ccccc2c(=O)n1-c1ccccc1)NCc1ccco1 | 100 | -4 | 5 | -7 | -5 | x | x
COc1ccc(CC(=O)N(C)CC(=O)Nc2ccccc2Cl)cc1S(=O)(=O)N1CCOCC1 | 80 | -1 | 52* | x | -3 | 3 | 41
Cc1ccc(-c2csc(Nc3ccccn3)n2)cc1 | 96 | -13 | 15 | 6 | -3 | x | x
O=C(CCNS(=O)(=O)c1ccccc1)NNC(=O)COc1ccccc1F | 98 | -1 | 0 | x | 2 | x | x
Cc1ccc(NC(=O)CSc2nnc(Cc3ccccc3)c(=O)[nH]2)c(C)c1 | 97 | -18 | -2 | x | 5 | x | x
CCOC(=O)c1c(C)n(-c2ccc(C)cc2)c2ccc(OCC(O)CNCCCO)cc12 (configuration not stated) | 90 | 9 | 62* | -7 | -2 | 0 | 64*
Cc1cc(C)c2nc(-c3ccccn3)cc(C(=O)n3cccn3)c2c1 | 103 | -9 | 45* | -11 | 1 | -3 | 20
